Bioassay records from PubChem BioAssay.
This is a sample that favours compounds with a hit; in the whole collection about 2.9% have one here.
Nrf2 inh: Nrf2 qHTS screen for inhibitors; hit rate 2.1% among 360,000; A549 ARE-Fluc reporter, luciferase luminescence, 18-24 h; Potency, µM (titrated, usually from 46 µM), inactives show top-dose activity change, negative = inhibition, hits mostly inhibitors; AID 504444, 2011; further: on the % scale 0 is the no-effect control and ±100 the full control effect; nearly all actives have a fitted effect of over 60% in size
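Nrf2 function is reported as luminescence of an ARE-controlled luciferase in A549 cells. Compounds were tested at several concentrations, and a CellTiter-Fluor read on the same wells flagged cytotoxicity.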
ATXN2 expr inh: Primary qHTS for Inhibitors of ATXN expression; HEK-293 ATXN2-luciferase reporter, luminescence, 24 h; Potency, µM (series often up to 57 µM), inactives show top-dose activity change, negative = inhibition, most hits filed as inhibitors; hit rate 0.72% among 360,000; further: on the % scale 0 is the no-effect control and ±100 the full control effect; nearly all actives have a fitted effect of over 55% in size
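qHTS (up to 57 uM final) was run with 24 h compound exposure of reporter cells at 37 °C. Each well was multiplexed: SteadyGlo luminescence measured ATXN2-luciferase expression after a fluorogenic Gly-Phe-AFC viability readout (25 uM final).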
Nrf2 activator: qHTS of Nrf2 Activators | AREc32 ARE-luciferase reporter (MCF7-derived line), luminescence, 24 h | Potency, µM (highest dose often 46.1 µM), inactives show at the top dose activation, hits mostly activators | hit rate 0.31% among 410,000 | AID 624171, 2012; further: % of control where 0% means no effect; nearly all actives have a fitted effect of over 65% in size
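Luminescent ARE reporter assay in AREc32_Fluc cells: overnight plating at 37 deg C, 24 hr compound incubation, Steady-Glo added, 30 min RT before reading.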
A549 viability: Nrf2 qHTS screen for inhibitors: counterscreen for cytotoxicity. A549 ARE-Fluc cells, CellTiter-Fluor viability, 18-24 h. Potency, µM (titrated, usually from 46 µM), without a hit: top-dose activity change, negative = cytotoxicity, actives largely listed as inhibitors. hit rate 0.16% among 390,000; further: on the % scale 0 is the no-effect control and ±100 the full control effect
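A549 ARE_Fluc cells in 5% FBS OPTI-MEM were exposed to compounds in concentration-response for 18-24 h at 37 deg C. Viability was read by CellTiter-Fluor fluorescence (Ex 405/Em 525) after 30 min, before the luciferase read.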
ATXN viability: Viability Counterscreen for Primary qHTS for Inhibitors of ATXN expression | Potency, µM (top dose mostly 56.7 µM), most hits filed as cytotoxic | S2 cells (HEK-293 line with an ATXN2-luciferase reporter) viability, CellTiter-Fluor protease fluorescence, 24 h | hit rate 0.49% among 400,000 | AID 651635, 2014; further: nearly all actives have a fitted effect of over 40% in size
* marks the source's active call; other numbers are inactive results; i = inactive; ? = inconclusive; · = no result given; [ ] = another dose, or the depositor's remark. The call rests on the fitted dose curve; in most records, active means well fitted curve in the direction sought with a large enough effect; inconclusive means small, poorly fitted or top-dose-only effect, or another doubt; inactive means no such curve, though single readings can be large; an effect the other way counts as inactive or inconclusive. Potency means the concentration at half of the fitted maximal effect.

SMILES	Nrf2 inh	ATXN2 expr inh	Nrf2 activator	A549 viability	ATXN viability
O=C(Nc1ccc2c(c1)OCCO2)c1ccc2ccccc2n1	?	63%	7.9µM*	-10%	i
Cc1ccc(-n2c(SCc3ccccc3F)nc3[nH]ncc3c2=O)cc1Cl	·	?	-2%	?	35µM*
COc1ccc(NC(=O)c2cccc(Oc3ccccc3)c2)cn1	26µM*	-10%	0%	-13%	?
COCCn1c(C)cc(C(=O)COC(=O)c2[nH]c(C)c(C(C)=O)c2C)c1C	23µM*	-9%	2%	-14%	i
CCC1CCCCN1CCCNC(=O)c1sc2nc(C)cc(C)c2c1-n1cccc1 (stereo unspecified)	5%	·	5%	2%	·
Cc1nc(-c2ccccc2)sc1CCNC(=O)c1ccco1	·	2%	4%	12%	i
O=S(=O)(c1cccc(-c2nnc(SCc3nc4ccccc4s3)o2)c1)N1CCOCC1	?	40%	14µM*	7%	i
Cc1ccccc1/C=C1\C(=O)Nc2ccc(F)cc21	2.9µM*	-27%	?	?	?
COc1cccc(NS(=O)(=O)c2ccc3c(c2)CCN3C(C)=O)c1	10µM*	-8%	4%	-6%	i
CC(=O)Nc1ccc(NC(=O)c2nc(S(=O)(=O)Cc3ccccc3)ncc2Cl)cc1	4%	·	-3%	2%	?
O=C(NCC1Cc2cc(F)cc(-c3cccnc3)c2O1)c1cnn(-c2ccccc2)c1 (stereo unspecified)	·	·	·	·	i
CCn1c(CN2CCC(C)CC2)nc2cc(NC(=O)COc3ccc(Cl)c(C)c3)ccc21	15µM*	?	1%	?	?
COc1ccc(-c2ccc3ncnc(NCc4cccs4)c3c2)cc1	0%	·	·	21%	·
COc1cc(C(=O)Nc2nc(C)c(Cc3ccc4c(c3)OCO4)s2)cc(OC)c1OC	15µM*	·	4%	0%	?
CCCCN(C)c1nc(-c2ccco2)c2c(c1C#N)CC(C)(C)OC2	?	22µM*	?	-13%	i
O=C(c1cccc(S(=O)(=O)N2CCCC2)c1)N1CCN(c2ccccc2)CC1	?	-15%	-1%	-9%	i
COc1ccc(C2=NS(=O)(=O)N(C)C(C(=O)NCc3ccccc3)=C2)cc1OC	-12%	5%	0%	-19%	i
CCOc1cc(CNCc2cc(OC)cc(OC)c2)ccc1OC	8.2µM*	-27%	1%	-8%	i
CCOc1cc(/C=C2\SC(=N)N(c3nccs3)C2=O)ccc1OCCN1CCOCC1	18µM*	22µM*	0%[9.22 µM]	21µM*	?
CC(=O)c1ccccc1C(=O)NCC1Cc2cccc(-c3cccnc3)c2O1 (stereo unspecified)	·	·	·	·	i
O=C(O)COc1ccccc1/C=N/NC(=O)c1cc(-c2ccc(Cl)cc2)nc2ccccc12	2%	-34%	10%	11%	i
COc1ccc(C(=O)C[n+]2ccc(N(C)C)cc2)cc1	21µM*	-21%	-1%	-11%	i
CCOC(=O)Cn1c(=O)oc2cc(S(=O)(=O)N3CCN(c4cccc(C)c4)C(C)C3)ccc21 (stereo unspecified)	22%	·	4%	2%	·
Cc1cccc2nc(-c3cccnc3)c(Nc3ccc(C(C)C)cc3)n12	?	16µM*	0%	-12%	13µM*
CCOC(=O)c1cnc2ccc(OC)cc2c1NCCc1ccccc1	23µM*	·	-1%	?	·
SMILES	Nrf2 inh	ATXN2 expr inh	Nrf2 activator	A549 viability	ATXN viability
CCc1cccc(NS(=O)(=O)c2ccc3c(c2)CC(C)N3C(=O)C2CC2)c1 (stereo unspecified)	12µM*	-39%	0%	-21%	?
CC(C)CCNC(=O)c1c[nH]c2ccc(S(=O)(=O)Nc3cccc(C(F)(F)F)c3)cc2c1=O	·	·	0%	2%	·
COC(=O)/C=C1\S/C(=N/N=C/c2ccco2)NC1=O	?	·	?	-4%	?
CC(=O)OCC(=O)[C@@]1(OC(C)=O)[C@H](C)C[C@H]2[C@@H]3C[C@H](F)C4=CC(=O)C=C[C@@]4(C)[C@]3(F)[C@H](O)C[C@@]21C	·	·	·	·	i
O=C(c1ccc(Cl)cc1)N(Cc1ccco1)Cc1ccco1	-20%	·	6%	3%	·
O=c1ccc2nc3ccccc3sc-2c1	·	?	-1%	·	25µM*
COC1=CC(=O)c2nc(Cl)ccc2C1=O	·	3.2µM*	-4%	·	?
COC(=O)c1c(NC(=O)/C=C/C(=O)O)sc(C)c1-c1ccc(C)c(C)c1	-6%	?	18µM*	-2%	i
CN(C)NC1=CC(=[N+]2CCCC2)CC(C)(C)C1	-14%	18%	0%	3%	i
O=C1NNC(c2ccccc2)=N/C1=C\c1ccccc1	1%	·	1%	-5%	i
O=[N+]([O-])c1ccc(O)c(-c2ccnc3cc(-c4ccccc4)nn23)c1	18µM*	?	9%	16µM*	?
COc1ccc(Cn2nnnc2C(C(C)C)N2CCc3ccccc32)cc1 (stereo unspecified)	16µM*	-10%	-1%	-9%	i
CCc1cccc(NC(=O)CSc2ncc3c(n2)-c2ccc(Cl)cc2N(Cc2ccccc2)S3(=O)=O)c1	?	-9%	0%	-1%	i
COc1ccc(-c2noc(CSc3nc4ccccc4[nH]3)n2)cc1OC	21µM*	?	1%	-11%	i
COC(=O)c1c(NC(=O)/C=C/C(=O)O)sc(C)c1-c1ccc(C(C)C)cc1	?	?	10µM*	2%	i
CN(C)S(=O)(=O)c1cccc(NC(=O)c2ccc(N3CCCC3=O)cc2)c1	-18%	-12%	-1%	1%	i
CCOC(=O)c1sc2nc(C)nc(NCCc3ccccn3)c2c1C	?	-27%	1%	0%	i
Cc1cnc(C(=O)O)c[n+]1[O-]	·	-1%	·	·	i
COc1ccc(CC2S/C(=N/N=C/c3ccccc3O)NC2=O)cc1 (stereo unspecified)	-20%	?	0%	-1%	?
CNC(=O)c1ccc(N2C(=S)N(c3ccc(C#N)c(C(F)(F)F)c3)C(=O)C2(C)C)cc1F	·	-7%	·	·	·
COC(=O)c1ccc(NS(=O)(=O)c2cc3c4c(c2)CCN4C(=O)CC3)cc1	-15%	22%	0%	-1%	i
O=C(CCSCc1ccccc1Cl)NCc1ccc(F)cc1Cl	·	·	3%	12%	·
